In PubChem BioAssay (Tox21):
Results filed as inconclusive are left out. Entries that show only a call come without a potency. Activity calls are given as the source filed them. Unless noted, calls follow the shape of the dose curve; as a rule, active = well fitted curve in the direction sought with a large enough effect in the repeat runs; inconclusive = weak or mixed curves; inactive = no such curve, though single readings can be large; an effect the other way counts as inactive or inconclusive.

Tests used:
[1] = qHTS assay to identify small molecule antagonists of the estrogen related receptor (ERR) signaling pathway (AID 1224819; also: nearly all actives have a fitted effect of over 50% in size)
In short: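 qHTS in ERR cells, 2,000/well, 1536 format. Cpd (DMSO) added after 6 h settle, 18 h 37 C. One-Glo luminescence, 30 min RT.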

[2] = qHTS assay to identify small molecule agonists of the estrogen related receptor (ERR) signaling pathway (AID 1224820)
In short: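 After 6 h plating (2,000 cells/well) and 18 h compound treatment at 37 C, ERR cells were lysed with One-Glo and luminescence read after 30 min at room temperature.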

[3] = tested on: estrogen-related receptor alpha (ERRalpha) with PGC-1alpha coactivator, human; experiment: qHTS assay to identify small molecule antagonists of the estrogen related receptor signaling pathway with the pleiotropic PPARgamma coactivator (PGC) (AID 1224821; calls by dose curve; also: nearly all actives have a fitted effect of over 50% in size)
In short: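 Luminescence from One-Glo luciferase reagent (30 min, room temperature) measured after 18 h compound treatment at 37 °C. Cells carry the PGC/ERR reporter and were seeded 6 h prior to dosing.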

[4] = qHTS assay to identify small molecule antagonists of the estrogen related receptor signaling pathway with the pleiotropic PPARgamma coactivator (PGC) cell viability counter screen (AID 1224822;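 also: viability read after 17.5 h compound exposure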)
In short: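 Multiplexed viability counter screen run in PGC/ERR cells treated with compounds for 17.5 h at 37 C; live-cell protease signal measured by CellTiter-Fluor fluorescence.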

[5] = qHTS assay to identify small molecule agonists of the estrogen related receptor signaling pathway with the pleiotropic PPARgamma coactivator (PGC) (AID 1224823)
In short: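 Luminescence from One-Glo reagent (30 min, room temperature) was read after 18 h compound treatment at 37 C of PGC/ERR cells plated 6 h beforehand; compounds delivered in DMSO by pin tool.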
Potency is read from the fitted curve at half-maximal effect.

| Structure (SMILES) | Potency [1] | Potency [2] | Potency [3] | Potency [4] | Potency [5] |
| --- | --- | --- | --- | --- | --- |
| O=C(Nc1ccc2[nH]ncc2c1)C1CCC1 | inactive | 12.8 µM (active) | inactive | inactive | – |
| O=C1/C(=C/c2ccsc2)CC/C1=C\c1cccs1 | inactive | 24.6 µM (active) | inactive | inactive | 21.1 µM (active) |
| NCC(O)(CS(=O)(=O)O)c1ccc(Cl)cc1 (stereo not given) | inactive | inactive | inactive | inactive | inactive |
| Nc1ncnc2c1nc(Sc1ccc(Cl)cc1)n2[C@H]1OC2COP(=O)(O)O[C@@H]2C1O (stereo not given in full) | inactive | inactive | inactive | inactive | – |
| Cc1nc2n(c(=O)c1CCN1CCC(c3noc4cc(F)ccc34)CC1)CCCC2O (stereo not given) | inactive | inactive | inactive | inactive | inactive |
| COc1ccc2c(c1)CCC1C2CC[C@@]2(C)C1CC[C@@H]2NCCCCCCN1C(=O)CCC1=O (stereo not given in full) | inactive | inactive | inactive | – | – |
| CC1CCN(CC[C@H]2CCCN2S(=O)(=O)c2cccc(O)c2)CC1 | inactive | inactive | inactive | inactive | inactive |
| CNCCC=C1c2ccccc2CCc2ccccc21 | inactive | inactive | inactive | inactive | – |
| COc1ccc(/C=C/C(=O)Nc2ccccc2C(=O)O)cc1OC | inactive | 1.68 µM (active) | inactive | inactive | inactive |
| Cc1cc(NC(=O)Nc2ccc3c(ccn3C)c2)sn1 | inactive | 10.2 µM (active) | inactive | inactive | – |
| CCCCC#Cc1nc(NC)c2ncn([C@@H]3O[C@H](CO)[C@@H](O)C3O)c2n1 (stereo not given in full) | inactive | inactive | inactive | inactive | – |
| CCOC(=O)C(C)Oc1cccc2c(=O)n(CC(=O)Nc3ccc4c(c3)OCCO4)ccc12 (stereo not given) | inactive | inactive | inactive | inactive | – |
| CCN1C(=O)C=CC1=O | inactive | inactive | inactive | inactive | inactive |
| Nc1nc2c(ncn2[C@@H]2O[C@H](CO)[C@@H](O)[C@@H]2O)c(=O)[nH]1 | inactive | inactive | inactive | inactive | inactive |
| O=C(O)C1CCCN(CCC=C(c2ccccc2)c2ccccc2)C1 (stereo not given) | inactive | inactive | inactive | inactive | inactive |
| O=Nc1c(-c2c(O)[nH]c3ccccc23)[nH]c2ccccc12 | inactive | 2.87 µM (active) | inactive | 13.9 µM (active) | – |
| O=c1cc(-c2ccccc2F)[nH]c2cc3c(cc12)OCO3 | inactive | inactive | inactive | inactive | – |
| N#CC(C#N)=C(N)/C(C#N)=C/c1ccc(O)cc1 | inactive | inactive | inactive | inactive | inactive |
| CC1(C)CCC=[N+]1[O-] | inactive | inactive | inactive | inactive | inactive |
| N[C@H](C(=O)O)[C@H](O)C(=O)O | inactive | inactive | inactive | inactive | inactive |
| CCCCCCCC/C=C\CCCCCCCC(=O)NCCO | inactive | inactive | inactive | inactive | inactive |

| Structure (SMILES) | Potency [1] | Potency [2] | Potency [3] | Potency [4] | Potency [5] |
| --- | --- | --- | --- | --- | --- |
| N#C/C(=C\c1ccc(O)c(O)c1)C(=O)NCCc1ccccc1 | inactive | inactive | inactive | inactive | – |
| Cc1cccc(/C=C/c2ccccc2)n1 | inactive | 13.3 µM (active) | inactive | inactive | 13.9 µM (active) |
| O=c1cc(O)cc(/C=C/c2ccc(O)c(O)c2)o1 | inactive | inactive | inactive | inactive | inactive |
| NC(Cc1cccc(-c2ccccc2CP(=O)(O)O)c1)C(=O)O (stereo not given) | inactive | inactive | inactive | inactive | inactive |
| c1ccc2nc(C3=NCCN3)ccc2c1 | inactive | inactive | inactive | inactive | inactive |
| Nc1ncnc2c1ncn2C1CCCC1 | inactive | inactive | inactive | inactive | inactive |
| COC(=O)C(C)(N)Cc1ccc(O)cc1 (stereo not given) | inactive | inactive | inactive | inactive | inactive |
| CCCCCC[C@@H]([C@@H](C)O)n1cnc2c(N)ncnc21 | inactive | inactive | inactive | inactive | – |
| NC(N)=NC(N)=Nc1ccccc1 | inactive | inactive | inactive | inactive | inactive |
| CCC(CO)Nc1nc(NCc2ccccc2)c2ncn(C(C)C)c2n1 (stereo not given) | inactive | inactive | inactive | inactive | inactive |
| NC(=O)C1=CN(C2OC(COP(=O)(O)OP(=O)(O)OC[C@H]3O[C@@H](n4cnc5c(N)ncnc54)[C@H](OP(=O)(O)O)C3O)C(O)C2O)C=CC1 (stereo not given in full) | inactive | inactive | inactive | inactive | – |
| Nc1nc(OCc2ccccc2)c2[nH]cnc2n1 | inactive | inactive | inactive | inactive | inactive |
| COc1ccc(/C=C2\COc3ccc(C)cc3C2=O)cc1O | inactive | 1.19 µM (active) | inactive | inactive | – |
| O=C(OCCN1CCOCC1)C1(c2ccccc2)CCCCC1 | inactive | inactive | inactive | inactive | inactive |
| Oc1ccc(Cn2cc[nH]c2=S)cc1 | inactive | inactive | inactive | inactive | inactive |
| CNc1ncnc2c1ncn2[C@@H]1O[C@H](CO)C(O)[C@H]1O (stereo not given in full) | inactive | inactive | inactive | inactive | – |
| O=C(O)CCCC[C@@H]1CCSS1 | inactive | inactive | inactive | inactive | inactive |
| O=C(O)CCC(C(=O)O)N1C(=O)c2ccccc2C1=O (stereo not given) | inactive | inactive | inactive | inactive | inactive |
| NCCSSCCN | inactive | inactive | inactive | inactive | inactive |
| CCNc1nc2c(ncn2[C@H]2C[C@H](O)[C@@H](CO)O2)c(=O)[nH]1 | inactive | inactive | inactive | inactive | inactive |
| NCCCC(=O)O | inactive | inactive | inactive | inactive | inactive |

| Structure (SMILES) | Potency [1] | Potency [2] | Potency [3] | Potency [4] | Potency [5] |
| --- | --- | --- | --- | --- | --- |
| N[C@H](C(=O)O)[C@H]1C[C@@H]1C(=O)O | inactive | inactive | inactive | inactive | inactive |
| N[C@@H](Cn1ccc(=O)c(O)c1)C(=O)O | inactive | inactive | inactive | inactive | inactive |
| O=C(O)[C@H]1NCCC[C@H]1C(=O)O | inactive | inactive | inactive | inactive | inactive |
| C#CC(N)CCC(=O)O (stereo not given) | inactive | inactive | inactive | inactive | inactive |
| N[C@@H](Cc1cnc[nH]1)C(=O)O | inactive | inactive | inactive | inactive | inactive |
| CCCCCCCCCCCCCCCCCC(=O)OC(CC(=O)O)C[N+](C)(C)C (stereo not given) | inactive | inactive | inactive | inactive | inactive |
| NC(N)=NCCCCN=C(N)N | inactive | inactive | inactive | inactive | inactive |
| NC(=O)C(=O)O | inactive | inactive | inactive | inactive | inactive |
| COc1cc2c(CCNC(C)=O)c[nH]c2cc1O | inactive | inactive | inactive | inactive | inactive |
| S=C(Nc1ccccc1)Nc1nccs1 | inactive | inactive | 0.81 µM (active) | 0.335 µM (active) | inactive |
| CC(C)C[C@H](NC(=O)[C@H](O)[C@H](N)Cc1ccccc1)C(=O)O | inactive | inactive | inactive | inactive | inactive |
| NC(=O)CC[C@H](N)C(=O)O | inactive | inactive | inactive | inactive | inactive |
| CSc1nc(N)c2ncn([C@@H]3O[C@H](COP(=O)(O)OP(=O)(O)O)C(O)[C@H]3O)c2n1 (stereo not given in full) | inactive | inactive | inactive | inactive | inactive |
| N#CC(=C(\N)Sc1ccccc1N)/C(C#N)=C(/N)Sc1ccccc1N | 10.2 µM (active) | inactive | 9.81 µM (active) | inactive | inactive |
| O=S(=O)(c1cccc2c(Cl)cccc12)N1CCCNCC1 | inactive | inactive | inactive | inactive | inactive |
| N[C@@H](CC(=O)O)C(=O)O | inactive | inactive | inactive | inactive | inactive |
| NC1CONC1=O (stereo not given) | inactive | inactive | inactive | inactive | inactive |
| CCn1c(=O)[nH]c2cc(Cl)c(Cl)cc21 | inactive | inactive | inactive | inactive | inactive |
| O=C(/C=C/c1ccc(O)cc1)c1ccc(O)cc1O | inactive | inactive | inactive | inactive | inactive |
